697 NFkB inh – lowers PMA/ionomycin-induced NF-kB signal in 697 B cells. 697 B-cell NF-kB luciferase reporter, 16 h. inhibition, % at 4 µM. 0.33% of 330,000 active; in the data active = inhibition above about 35%
aSyn 5UTR inh – 5' untranslated region of α-synuclein, MLPCN primary screen; alpha-synuclein 5'UTR reporter, inhibitor activity; inhibition, % (tested at 7.5 µM); 0.82% of 300,000 active; AID 1813; in the data active = inhibition above about 60%;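 note: H4 neuroglioblastoma cells stably carrying SNCA 5'UTR luciferase fusion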
Jurkat NFkB inh – inhibitors of the PMA/ionomycin-induced NF-kB reporter in Jurkat cells; inhibition, % at 4 µM; PMA/ionomycin-induced NF-kB luciferase reporter, luminescence; 0.53% of 330,000 active; in the data active = inhibition above about 50%
Gli-Sufu antag – Gli-Sufu pathway antagonism; Sufu-KO-LIGHT fibroblasts, Gli luciferase reporter luminescence; AID 588413; 0.74% of 340,000 active; inhibition, % at 5 µM;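 active = inhibition above about 55%, limit read from the data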
Mdm2-MdmX inh – disrupts the human Mdm2-MdmX interaction | O15151+Q00987 | 3% of 330,000 active | SaOS-2 split-luciferase Mdm2/MdmX complementation, luminescence | inhibition, % at 8 µM;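 active = inhibition of at least 50% at 8 µM in the primary screen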
CSC inhib – cancer stem cell inhibition | AID 2717 | inhibition, % at 7.5 µM | cancer stem cell-like cells viability, luminescence | 1.1% of 300,000 active; in the data active = inhibition above about 75%; tested in HMLE shEcad cells
Numbers stand for hits; . = inactive; / = not tested or not shown. Compounds with a hit are over-represented: about 4.5% of the library has one in this group of screens.

SMILES	697 NFkB inh	aSyn 5UTR inh	Jurkat NFkB inh	Gli-Sufu antag	Mdm2-MdmX inh	CSC inhib
C/C(N)=C(/C#N)C(=O)COC(=O)c1cc(-c2ccc(Br)cc2)nc2ccccc12	/	.	/	.	/	.
COC(=O)c1ccc(C)c(NC(=O)c2c(-c3ccccc3)noc2C)c1	.	.	.	.	.	.
CC(=O)C1=C(O)C(=O)N(c2ccc(Br)cc2)C1c1ccc(Br)cc1 (stereo not drawn)	.	.	.	.	.	.
CCOC(=O)C1CCCCN1C(=O)c1oc2c(Cl)cc(C)cc2c1C (stereo not drawn)	.	.	.	.	.	.
CN(C)c1ccc(/C=C2\SC(=O)N(CCc3nnc(N)s3)C2=O)cc1	.	79.8	.	.	.	.
CCOC(=O)[C@H]1[C@H]2COc3ccc(OC)cc3[C@@H]2N2C(=O)c3cc(F)c(F)cc3NC(=O)[C@@]12C	.	/	.	.	.	.
COCCNc1nc(N)c([N+](=O)[O-])c(NC2CCCCC2)n1	.	67.7	.	.	.	.
CCCC(=O)Nc1cc(-c2nn(C)c(=O)c3ccccc23)ccc1N1CCOCC1	.	.	.	.	.	.
Oc1ccc(-c2csc(-c3c[nH]c4ccccc34)n2)c(O)c1	.	.	.	.	.	89.8
CCN1CCN(C(=O)c2ccc(CSc3ccc(C)cc3)cc2)CC1	.	.	.	.	.	154.9
COc1ccc2sc(-c3ccc(SC)cc3)c(C#CC(C)(C)O)c2c1	.	/	.	.	.	105.0
Cc1ccc(N(CC(=O)NCc2ccco2)C(=O)CCC(=O)Nc2nccs2)cc1	.	.	.	.	.	.
O=C1CSc2ccc(C(=O)Nc3cccc(S(=O)(=O)Nc4ccc(Br)cc4)c3)cc2N1	.	.	.	.	.	87
Cc1ccc(C)c(/C=C/C(=O)c2ccccc(=O)c2O)c1	/	.	/	.	/	92.5
CCOC(=O)c1csc(NC(=O)CSc2nnnn2-c2ccc(OC)cc2)n1	.	.	.	.	.	.
CCc1nnc(NC(=O)c2nc(Cl)ccc2Cl)s1	.	.	.	.	.	.
CC(=O)c1cccc(N/C=C\C(=O)c2ccc(C)cc2)c1	/	.	/	.	/	.
O=C(N/N=C/c1cc(Br)cc(Br)c1O)c1ccncc1	.	.	.	.	.	.
CCOC(=O)/C=C/C(=O)Nc1cccc([N+](=O)[O-])c1	.	.	.	.	.	108
Cc1oc(-c2ccc(Cl)cc2)nc1CS(=O)CC(=O)NCCCN1CCCC(C)C1 (stereo not drawn)	.	.	.	.	.	.
COc1ccccc1N1CCN(C(=O)Cn2ncc3c([nH]c4ccccc43)c2=O)CC1	.	.	.	.	.	.
Nc1nc(NCc2ccccc2)nc(Nc2ccc(F)cc2)c1[N+](=O)[O-]	.	.	.	.	.	.
C/C(=N\NC(=O)Cc1ccc(Cl)cc1)c1cccc(NC(=O)c2cccnc2)c1	.	/	.	.	.	.
Cc1nc(Nc2ccc(Cl)cc2Cl)sc1C(=O)Nc1ccccc1	.	.	.	.	.	82.6
S=C(NCc1ccncc1)Nc1ccc(Cl)cc1Cl	.	.	.	.	.	.
SMILES	697 NFkB inh	aSyn 5UTR inh	Jurkat NFkB inh	Gli-Sufu antag	Mdm2-MdmX inh	CSC inhib
Oc1c(Br)cc(/C=N/n2c(-c3ccccc3)n[nH]c2=S)c(Br)c1O	/	.	/	/	/	106.1
CCCc1cc(=O)oc2cc(OCC(=O)NC3CC(C)(C)NC(C)(C)C3)ccc12	.	.	.	.	.	.
CN(C)c1ccc(N=Nc2ccc(C(=O)O)cc2)cc1	.	64.0	.	.	.	.
N/C(=N\OC(=O)c1cccc2ccccc12)c1ccccn1	.	102	.	.	.	.
Cc1ccc(S(=O)(=O)N2C(=O)CCC2C(=O)O/N=C(\N)c2ccccc2)cc1 (stereo not drawn)	.	.	.	.	.	.
C(C#CCCCCCCCCC[n+]1ccccc1)#CCCCCCCCCC[n+]1ccccc1	/	73.3	/	87.2	/	75.4
COc1cc(OC)cc(C(=O)Nc2ccc(Nc3ccccc3)cc2)c1	.	.	.	.	.	88.5
COc1cc(NC(=S)Nc2ccc(N(C)C(C)=O)cc2)cc(OC)c1	.	.	.	.	.	.
CC(NC(=O)COc1ccc(S(=O)(=O)N2CCOCC2)cc1)c1ccccc1 (stereo not drawn)	.	/	.	.	.	/
COc1ccccc1NS(=O)(=O)c1cc(NC(=O)COc2ccccc2F)ccc1N1CCOCC1	.	/	.	.	.	/
CCn1c(C)[n+](Cc2ccccc2)c2ccc(Cl)cc21	.	.	.	.	.	.
CC(=O)Nc1ccc(-c2csc(NC(=O)Cc3ccccc3F)n2)cc1	.	.	.	.	.	90
Oc1ccc(N=Nc2c(O)ccc3ccccc23)cc1	.	.	.	.	.	78
COc1ccc(N=CC2=C(O)c3ccccc3C2=O)c(OC)c1	.	62.5	.	.	.	.
Clc1ccc2nnnc(-c3ccccc3)c2c1	/	.	/	.	/	98.6
CCOC(=O)C1=C(N)Oc2cc(O)ccc2C1c1cccc(Cl)c1 (stereo not drawn)	.	.	.	.	.	82.0
Cc1cc(Cl)n2c(nc3cc(F)c(F)cc32)c1C#N	/	.	/	61.9	/	/
COc1cc(/C=C/c2noc(-c3ccccc3O)n2)ccc1OC(C)=O	.	.	.	.	.	103.4
Cc1ccc(-c2csc3ncnc(-n4cnc5ccccc54)c23)cc1	.	.	.	.	.	77
O=C(CSc1nnc(C2COc3ccccc3O2)o1)N1CCN(c2ccccc2)CC1 (stereo not drawn)	.	.	.	.	.	.
O=C(/C=C/c1ccc(F)cc1)NC(=S)NNC(=O)c1cnccn1	.	95.5	.	.	.	.
CN(c1ccccc1)S(=O)(=O)c1cccc(C(=O)Nc2nccs2)c1	.	.	.	.	.	.
CCCCN(CC)CCNC(=O)c1ccc2c(Cl)c3c(nc2c1)CCC3	.	.	.	/	.	.
COc1ccc(-c2oc3ccc(N4CCOCC4)cc3c2C#CCO)cc1	.	.	.	.	.	96.9
O=C(CCc1nc(-c2ccccc2)no1)NC1CCCCCC1	.	/	.	.	.	/
SMILES	697 NFkB inh	aSyn 5UTR inh	Jurkat NFkB inh	Gli-Sufu antag	Mdm2-MdmX inh	CSC inhib
CCN1/C(=C/c2ccc3cc(C)cc(C)c3[n+]2CC)Sc2cc(C)ccc21	/	/	/	90.1	/	/
O=C(/C=C/c1ccc(F)cc1)c1ccccc1Br	.	.	.	.	.	108.4
CNc1oc(-c2ccc(Cl)cc2)nc1P(=O)(c1ccccc1)c1ccccc1	.	.	.	.	.	120
CCOc1ccc(/C=N/NC(=O)c2[nH]ncc2Br)c(O)c1	.	.	.	.	.	87.0
Cc1c(C(=O)N2CCCCC2)sc(NC(=O)C23CC4CC(CC(C4)C2)C3)c1C#N	.	.	.	.	.	.
COc1ccc(C2=CC(c3c(C)nn(-c4ccccc4)c3Cl)n3nnnc3N2)cc1OC (stereo not drawn)	.	/	.	.	.	.
COc1cccc(C(=O)/C=C/c2ccc(N3CCCCC3)c([N+](=O)[O-])c2)c1	.	.	.	.	.	85.9
COC(=O)c1ccccc1NC(=O)C1CCCO1 (stereo not drawn)	.	.	.	.	.	.

High-throughput results as filed in PubChem.
